DUX4 txn inh – DUX4-mediated transcription inhibition; 293T-iDUX4 ZSCAN4-Gaussia luciferase reporter, 24 h; active compounds read low; activity change, negative = inhibition, % (concentration not given with the values); 0.8% of 37,000 active;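 active = mean inhibition of at least 10% in the main channel, exceeding the control channel by a set limit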;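 also: 0% = median of neutral control wells and -100% = median of positive control wells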
The depositor's hits bear a star; ! = repeats disagree. The sample as a whole holds a higher share of hits than the screen did.

SMILES | DUX4 txn inh
COc1ccc(C#Cc2ccc([C@@H]3[C@@H](CO)N4CCCCN(Cc5ccccc5F)C[C@H]34)cc2)cc1 | -19*
c1cncc(-c2ccc(C3[C@@H]4CN(Cc5ccc6c(c5)OCO6)C[C@H]3N4)cc2)c1 (stereo partly drawn) | -34*!
C[C@@H]1CN([C@@H](C)CO)C(=O)c2cc(-c3cccc(F)c3)cnc2O[C@H]1CN(C)Cc1ccccn1 | 1
CC(C)[C@H]1CC=CC[C@@H](C)Oc2ccccc2C(=O)N(C)[C@H](C)C(=O)N1 (mixture of isomers) | 2
CNC[C@@H]1Oc2ncc(Br)cc2C(=O)N([C@H](C)CO)C[C@@H]1C | 0
O=C1N[C@H](Cc2ccccc2)COCc2cnnn2CC[C@@H]1Cc1ccc(-c2ccccc2)cc1 | 6
N#Cc1cccc(-c2ccc([C@H]3[C@H]4CN(S(=O)(=O)c5ccccc5)CCCCN4[C@H]3CO)cc2)c1 | 3
COCC#Cc1ccc([C@@H]2[C@H]3CN(Cc4cccnc4)CCCCN3[C@H]2CO)cc1 | 6
CN1C[C@H]2[C@@H](c3ccccc31)[C@H](CO)N2C(=O)CN1CCOCC1 | 1
CCC(=O)N1CCCCN2[C@@H](CO)[C@H](c3ccc(/C=C/c4ccccc4)cc3)[C@@H]2C1 | -16*
C[C@H](NC(=O)[C@H]1[C@H](CO)[C@H]2Cn3c(ccc(-c4ccncc4)c3=O)[C@H]2N1C)c1ccccc1 | 3
COc1ccc2c3c(n(C)c2c1)[C@H](CO)N(Cc1ccccc1)CC31CN(S(C)(=O)=O)C1 | 8
COc1cccc(CN2[C@@H](CO)[C@H](c3ccccc3)C23CN(Cc2ccccc2OC)C3)c1 | -44*
C[C@H]1CN([C@@H](C)CO)C(=O)c2cc(NS(=O)(=O)c3cn(C)cn3)ccc2O[C@@H]1CN(C)Cc1ccc(-c2ccccc2)cc1 | 4
CCN(C[C@H]1N[C@H](CO)[C@H]1c1ccc(C2=CCCC2)cc1)C(=O)c1ccncc1 | -3
COc1ccc2c3c(n(C)c2c1)[C@H](CO)NCC31CCN(C(=O)CC2CC2)CC1 | 1
Cc1noc(C)c1S(=O)(=O)N(C)C[C@@H]1Oc2c(NS(=O)(=O)c3cn(C)cn3)cccc2C(=O)N([C@@H](C)CO)C[C@@H]1C | -2
Cc1ccccc1S(=O)(=O)N1CCCCN2[C@H](C1)[C@H](c1ccc(-c3cccc(F)c3)cc1)[C@@H]2CO | -19*
C[C@H]1CN([C@@H](C)CO)C(=O)c2cc(C#CC3(O)CCCC3)cnc2O[C@@H]1CN(C)C(=O)Cc1ccncc1 | -3
COc1ccccc1CN1C[C@@H]2N[C@H](C1)C2c1ccc(-c2ccccc2)cc1 (stereo partly drawn) | -46*
OC[C@H]1Nc2ccc(-c3cccc(F)c3)cc2[C@@H]2[C@H]1CCN2Cc1ccc(F)cc1 | -24*
Cc1ccccc1-c1ccc([C@@H]2[C@@H](CO)N3CCCCN(S(=O)(=O)c4ccc(F)cc4)C[C@H]23)cc1 | -40*
CCCC#Cc1ccc([C@@H]2[C@@H](CO)N3C(=O)CN(C(=O)Nc4ccccc4)C[C@H]23)cc1 | 7
CN1CCCCN2[C@H](C1)[C@H](c1ccc(C#Cc3ccccc3F)cc1)[C@@H]2CO | -6
C[C@@H]1CN([C@@H](C)CO)C(=O)c2c(c3ccccc3n2C)-c2ccccc2CO[C@H]1CN(C)Cc1cccc2c1OCCCO2 | -31*
SMILES | DUX4 txn inh
O=C(C1CCC1)N1C[C@H]2[C@@H](c3ccccc31)[C@H](CO)N2S(=O)(=O)c1ccccc1 | 1
C[C@H](CO)N1C[C@H](C)[C@H](CN(C)Cc2ccc(O)cc2)OCc2ccccc2-c2c(n(C)c3ccccc23)C1=O | -2
COc1ccccc1CN1[C@@H](CO)[C@H](c2ccccc2)C12CN(C(C)=O)C2 | -6
O=C(C[C@@H]1C[C@@H]2c3cc(NC(=O)Nc4ccc(C(F)(F)F)cc4)ccc3O[C@@H]2[C@H](CO)O1)NCc1ccc(Cl)cc1 | 3
OC[C@@H]1Nc2ccc(-c3ccc(F)cc3)cc2[C@H]2[C@@H]1CCN2Cc1ccc(F)cc1 | -3
CC(C)NC(=O)N[C@@H]1CC[C@@H](CCNC(=O)C2CCOCC2)O[C@H]1CO | -3
N#Cc1cccc(-c2ccc3c(c2)[C@@H]2[C@@H](CCN2S(=O)(=O)c2ccccc2)[C@@H](CO)N3)c1 | -4
OC[C@@H]1[C@@H](c2ccc(C#Cc3ccccc3F)cc2)[C@H]2CN(Cc3cncnc3)CCCCN12 | 0
C[C@@H]1CCCCO[C@@H](CN(C)Cc2ccc(C(=O)Nc3ccccc3N)cc2)[C@@H](C)CN([C@@H](C)CO)C(=O)c2cc(N(C)C)ccc2O1 | 1
CCCNC(=O)N1CC2(CN(C(=O)c3cccnc3)C2)c2c([nH]c3cc(OC)ccc23)[C@H]1CO | 16
C[C@H](NC(=O)C[C@H]1C=C[C@@H](NC(=O)c2cccnc2)[C@H](CO)O1)c1ccccc1 | 7

Compound activity (PubChem)
